Screen size: about 31,000 sequences; about 1,400 (4.5%) were called active.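 Rule for the calls: active = median seed-adjusted z-score above 1 or below -1; inactive = the rest.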 Many of the other results were omitted from the sample, so actives are more common in it than they were.

The assay in a line: Novel Modifiers of Survival Motor Neuron (SMN) Protein: Gene Identification via Genome-wide siRNA Screen.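 Note: luminescence tracks full-length SMN protein made from the SMN2 reporter.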 The following applies: HEK293T SMN2-luciferase reporter, siRNA knockdown, 72 h; actives lie on both sides. In short, it runs like this:
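Luciferase signal, proportional to full-length SMN made from an SMN2 cDNA reporter in stable HEK293T cells, was read 72 h after siRNA reverse transfection. Values were expressed as MAD scores after non-targeting-control normalization and log10 conversion; seed analysis flagged off-targets.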
A general note: A reporter such as luciferase makes a cellular process visible.
GUCCGAGUGUGGUUCUGUATT against POU5F1: the median seed-adjusted z-score was 0.0495 (inactive).
Consider GCAGAAUACCUGUUUCAAATT against TERF1, for which the median seed-adjusted z-score is 0.0114 (inactive).
As to GCAAGACAAGUGAAGUCAATT against CNBP, the median seed-adjusted z-score was -1.14 (active).
With GCACCUUCCGCGUCAUGUUTT against BTBD2, the median seed-adjusted z-score was 0.0303 (inactive).
With CUUUCGGUUUGAAGAAUAATT against ZC3H15 the figure was 0.191 (inactive); with GCUUUGAGAUUUUCGAGGATT against MYO1B, 0.903 (inactive).
Take GGUUCUUGCUUACACUCUUTT against ESSPL: the median seed-adjusted z-score is 0.328 (inactive).
For the sequence CAGUCCUACAGGUUCAUCATT against PIP5K1C, the median seed-adjusted z-score was -0.13 (inactive).
Take GGGUAUUCUGGGCAUGAAATT against NANS: the median seed-adjusted z-score is -1.54 (active).
For the sequence CCCUUUUACUAUUCAGCGATT against PPP4R2, the median seed-adjusted z-score was 0.211 (inactive).
For GAUCCAUAGUACACGAAUATT against ADAM7, the median seed-adjusted z-score was -0.0638 (inactive).
Turning to AGAGAGCUCCGAACCUUCUTT against ICAM5, the median seed-adjusted z-score is -1 (active).
On to GCUCAAUUGUCGAUCUUUATT against ERO1LB, for which the median seed-adjusted z-score is 0.565 (inactive).
Take ACAGUGUAUUCAAACAGUATT against NGF: the median seed-adjusted z-score was -0.325 (inactive).
Regarding CAGAAGUCGUAGUCAUGAATT against RBM39, the median seed-adjusted z-score is -1.82 (active).
Regarding GACAGUAACUUUAAUUCCATT against IDH3A, the median seed-adjusted z-score was 0.137 (inactive).
For GGUGAAGGUAGAUCAAAGATT against EIF2AK2, the median seed-adjusted z-score is 0.419 (inactive).
For GCAGUUCCAUGGUACACCATT against ASAH1 the value was 0.421 (inactive); for CCUUCUACAGGAUCUCCAATT against ADRA1A, -1.06 (active).
For CCAUUGAUGGAGUCAGAUUTT against POLD2 the value was 0.97 (inactive); for GGUUUGAGCUUACUCUUCATT against ACCN5, 0.227 (inactive).
For the sequence CGAGGACACUCAAACGGAUTT against TAF7L, the median seed-adjusted z-score is -0.14 (inactive).
For CAAAUCUGCUCAUCGAAAATT against MID1 the value was -0.294 (inactive); for CCAAAACAGUGGAGAGAGATT against BIN3, 0.16 (inactive).
Take GGAUGGUUGUGAGCCGCUATT against ZNF784: the median seed-adjusted z-score was 0.291 (inactive).
Take CAAGAACUCGGAUAAUGAUTT against IL2RG: the median seed-adjusted z-score is -0.155 (inactive).
For GGAGGUGUUUUGUUCGGAUTT against SV2C, the median seed-adjusted z-score was 0.183 (inactive).
For the sequence AAGACGAACUUGAGCUGGATT against MAPK8IP1, the median seed-adjusted z-score was 0.576 (inactive).
In the case of GGAAGGAUAUUACACCUAUTT against MMP24, the median seed-adjusted z-score was -1.28 (active).
For CACGUGCAGAGUGUCGAUATT against EEF1D the value was 0.421 (inactive).
On to GCAGUACAGUGAAUGCCGATT against AKAP8, for which the median seed-adjusted z-score is -0.252 (inactive).
Take AGAAGAUCAUAGGCAGCAATT against KLK8: the median seed-adjusted z-score was 0.736 (inactive).
For GCACGAGGUUUUCACCUAUTT against SRMS the value was -1.58 (active); for GCACUUAAGGAAUGACAGATT against CDY2A, 0.75 (inactive); for GUCAUCAACGGAAACAUAATT against EIF3G, -0.198 (inactive).
As to GACCAGAUCUUUAAUCUCATT against RGS10, the median seed-adjusted z-score was 0.304 (inactive).
In the case of CAGUCUUCAUUGCUACUAATT against NFE2L2, the median seed-adjusted z-score is -0.596 (inactive).
Regarding CAGUGACCCGGAUCCUCUATT against RHCG, the median seed-adjusted z-score was 0.375 (inactive).
As to GCACCUUUAGGCGAAGGAATT against SENP6, the median seed-adjusted z-score is -1.03 (active).
As for GGUAUGGAUUUAACAGUCATT against DHODH, the median seed-adjusted z-score is -0.422 (inactive).
As for GGAGAACCAGUGGAAUUCATT against LIN28B, the median seed-adjusted z-score was 0.407 (inactive).
Regarding GAUGAUUACCUGCAGAGCATT against MYD88, the median seed-adjusted z-score was -0.365 (inactive).
Turning to GGAGAAGAUACAAAGCGCATT against MED21, the median seed-adjusted z-score is -1.3 (active).
Consider GGAAACUUCUCACCUAUGATT against MAGED1, for which the median seed-adjusted z-score is 0.524 (inactive).
With GUAUCAGCAUUGAUAGAUATT against GPR21 the figure was 0.246 (inactive); with GCUGUGCUAUGGGAGUUAATT against ADH1A, 0.624 (inactive).
With GCAUCACCUUCUUUCGGAUTT against UNC13A the figure was -2.1 (active); with CCAUUCUUCUAGCAACUGATT against DDX47, -0.398 (inactive).
Take GGUGAAUCAUUUGAACUGATT against RCL1: the median seed-adjusted z-score was 0.0807 (inactive).
In the case of GCUAUUGAAAGUACACCUATT against NARG1, the median seed-adjusted z-score was -1.02 (active).
CAUCUGACCCUAACUGAAATT against ZMYND10: the median seed-adjusted z-score was 0.255 (inactive).
As for GGAUAUUGCGUUUGGAACATT against TDP1, the median seed-adjusted z-score is -0.352 (inactive).
For AGUGAGAUUUGAAGAGAUUTT against ADC, the median seed-adjusted z-score was -0.157 (inactive).
Consider GACUCCCUGCUUUCAAUAATT against SALL2, for which the median seed-adjusted z-score is 0.504 (inactive).
On to CAGGUUCUCUAAUUGAACATT against NFX1, for which the median seed-adjusted z-score is -0.256 (inactive).
On to GGACACGGGUGUCAUCCUATT against UBASH3A, for which the median seed-adjusted z-score was -1.1 (active).
As to CAGUCCCUAUUUCAAAAUATT against PDE6G, the median seed-adjusted z-score is 0.0109 (inactive).
As for UGAAGUUGCUGGACGCGUATT against DAD1, the median seed-adjusted z-score was -0.45 (inactive).
As for CAAGUGUCUAUGUAACGAATT against FBN2, the median seed-adjusted z-score is 0.373 (inactive).
For GAUCAUUGCUGGGAAUCUATT against GPR52 the value was -1.17 (active); for CAGGUAUUCUGGUCAAUAUTT against ATL3, 0.201 (inactive).
As for CGACCGUGGUGACAUGAUUTT against LRP3, the median seed-adjusted z-score is -1.05 (active).
Regarding CUUCUACAGUGGUCACCUATT against VPS29, the median seed-adjusted z-score was -0.408 (inactive).
Turning to GAUCUGAGCUUGUACAGAATT against PSMC2, the median seed-adjusted z-score was -1.96 (active).
With GCUGUAACCUCUUCAUCUATT against BRUNOL6, the median seed-adjusted z-score was -0.542 (inactive).
In the case of GGUGAUCACCAAGAUCAAATT against ADCY3, the median seed-adjusted z-score is -0.294 (inactive).
Take CCAUUAUUGACUCACCCUATT against CSTF2T: the median seed-adjusted z-score is 0.387 (inactive).
Regarding UGACCAUCGUCUACAAGAATT against COPZ2, the median seed-adjusted z-score is -1.23 (active).
For the sequence GCAAGGCUUUUGACGUAGATT against MAP3K6, the median seed-adjusted z-score is 0 (inactive).
For the sequence GGGUUUUUGCGCUUCAAAATT against GALNAC4S-6ST, the median seed-adjusted z-score is 0.218 (inactive).
